From PubChem BioAssay (EPA / NIEHS)
The source made the active and inactive calls. Rule for the calls: active = hit-call score of the fitted dose curve at least 0.9, where 1 is the maximum; inactive = score below 0.9.

Assays:
[1] = ATG_CRE_CIS: Attagene CIS-FACTORIAL HepG2 Assay for human cAMP Responsive Element (CRE) binding protein 3 (AID 2282926); settings: HepG2 CRE cis-reporter, Attagene multiplexed mRNA; actives raise or lower the signal
Method in brief: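 Cells carrying cis-regulated reporter constructs respond through their own endogenous factors. After 24 h treatment, RNA is reverse-transcribed, amplified, labelled and sized by capillary electrophoresis; up- and down-regulation are both scored against vehicle.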

[2] = molecular target: CCAAT/enhancer-binding protein beta (Homo sapiens) (UniProt P17676); test: ATG_C_EBP_CIS: Attagene CIS-FACTORIAL HepG2 Assay for human CCAAT/Enhancer Binding Protein (C/EBP) beta (AID 2282927); settings: HepG2 Attagene cis-factorial transcription factor reporter; actives raise or lower the signal
Sequence of CCAAT/enhancer-binding protein beta (Homo sapiens) (P17676 whole entry, looked up): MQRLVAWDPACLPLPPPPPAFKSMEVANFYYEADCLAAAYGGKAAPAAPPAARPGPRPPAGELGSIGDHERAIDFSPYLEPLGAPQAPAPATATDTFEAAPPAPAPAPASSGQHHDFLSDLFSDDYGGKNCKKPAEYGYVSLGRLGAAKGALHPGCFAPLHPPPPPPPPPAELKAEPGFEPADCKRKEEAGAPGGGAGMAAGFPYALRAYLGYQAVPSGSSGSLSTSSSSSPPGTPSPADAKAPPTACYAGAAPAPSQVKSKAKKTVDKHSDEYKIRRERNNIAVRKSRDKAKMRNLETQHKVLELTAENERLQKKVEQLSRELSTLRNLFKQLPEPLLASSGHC
Method in brief: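 Endogenous transcription factor activity in human liver HepG2 cells is inferred from induction of a CEBPB-linked reporter mRNA. Exposure lasts 24 h; activity is fitted in both directions relative to DMSO.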

[3] = ATG_CMV_CIS: Attagene CIS-FACTORIAL HepG2 Assay for human CMV (Internal Marker) (AID 2282928); settings: HepG2 CMV promoter reporter, transcription factor profiling; actives raise or lower the signal;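 note: endpoint acts as a background internal control marker rather than a target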
Method in brief: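 Reporter transcripts from transfected HepG2 cells are isolated after 24 h of chemical dosing, reverse-transcribed and amplified. Fragments labeled with 6-FAM are cut with HpaI and quantified by capillary electrophoresis; DMSO defines baseline.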

[4] = ATG_DR4_LXR_CIS: Attagene CIS-FACTORIAL HepG2 Assay for human Liver X Receptor (LXR), DR4 submotif (AID 2282929); settings: HepG2 Attagene DR4 cis-reporter, mRNA transcription; actives raise or lower the signal
Method in brief: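 HepG2 cells transiently transfected with cis-promoter-driven multiplexed reporter units (DR4 element) were dosed for 24 h. Reporter mRNA was quantified by RT-PCR, fluorescent primer extension, HpaI digestion and capillary electrophoresis; bidirectional fitting versus DMSO baseline.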

[5] = molecular target: Aryl hydrocarbon receptor (Homo sapiens) (UniProt P35869); test: ATG_Ahr_CIS: Attagene CIS-FACTORIAL HepG2 Assay for human Aryl Hydrocarbon Receptor (Ahr) (AID 2282930); settings: HepG2 AhR cis-factorial reporter transcription; actives raise or lower the signal
Sequence of Aryl hydrocarbon receptor (Homo sapiens) (P35869 whole entry, looked up): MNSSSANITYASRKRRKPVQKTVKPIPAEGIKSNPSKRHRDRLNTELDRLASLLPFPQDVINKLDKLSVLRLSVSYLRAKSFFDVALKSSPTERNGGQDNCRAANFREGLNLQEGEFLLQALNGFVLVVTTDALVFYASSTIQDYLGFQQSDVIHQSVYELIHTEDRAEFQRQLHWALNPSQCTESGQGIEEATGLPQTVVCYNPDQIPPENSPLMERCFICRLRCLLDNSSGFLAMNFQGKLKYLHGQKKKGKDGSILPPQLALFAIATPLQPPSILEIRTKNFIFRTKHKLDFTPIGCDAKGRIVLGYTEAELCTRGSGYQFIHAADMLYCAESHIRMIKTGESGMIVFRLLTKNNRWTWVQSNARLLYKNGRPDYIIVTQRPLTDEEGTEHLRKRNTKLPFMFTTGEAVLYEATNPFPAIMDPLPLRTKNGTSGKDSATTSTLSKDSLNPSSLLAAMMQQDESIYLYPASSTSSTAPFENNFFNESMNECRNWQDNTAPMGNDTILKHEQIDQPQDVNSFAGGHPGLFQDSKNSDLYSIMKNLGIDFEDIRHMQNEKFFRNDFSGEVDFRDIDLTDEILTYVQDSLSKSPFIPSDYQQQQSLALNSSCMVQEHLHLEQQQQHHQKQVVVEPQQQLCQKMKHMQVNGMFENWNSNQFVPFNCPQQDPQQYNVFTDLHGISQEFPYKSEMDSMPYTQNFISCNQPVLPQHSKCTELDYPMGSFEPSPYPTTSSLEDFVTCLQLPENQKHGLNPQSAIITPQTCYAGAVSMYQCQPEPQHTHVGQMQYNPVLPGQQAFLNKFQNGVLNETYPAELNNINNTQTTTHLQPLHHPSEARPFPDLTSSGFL
Method in brief: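 Transient MRTU transfection of HepG2 → 24 h compound exposure → total RNA, oligo(dT) RT → PCR, 6-FAM extension, HpaI cut → CE fluorescence. DMSO = baseline; bidirectional curve fit.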

[6] = ATG_AP_1_CIS: Attagene CIS-FACTORIAL HepG2 Assay for human Activator Protein 1 (AP-1) (AID 2282931); settings: HepG2 Attagene cis-factorial AP-1 reporter mRNA; actives raise or lower the signal
Method in brief: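 HepG2 cells transiently transfected with cis-element-driven multiplex reporter units; 24 h compound exposure. Reporter mRNA quantified by RT-PCR, FAM-labelled fragments resolved by capillary electrophoresis; bidirectional fit versus DMSO baseline.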

[7] = ATG_AP_2_CIS: Attagene CIS-FACTORIAL HepG2 Assay for human Activator Protein 2 (AP-2) (AID 2282932); settings: HepG2 AP-2 cis-reporter, Attagene transcription factor profiling; actives raise or lower the signal
Method in brief: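 Transiently transfected HepG2 cells are exposed to chemical for 24 h. Reporter transcripts are then measured as fluorescence following RT-PCR and capillary separation, and gain- or loss-of-signal is fitted relative to DMSO.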

[8] = ATG_BRE_CIS: Attagene CIS-FACTORIAL HepG2 Assay for human Bone Morphogenetic Protein (BMP) Response Element (BRE) (AID 2282933); settings: HepG2 BMP response element reporter, Attagene transcription factor profiling; actives raise or lower the signal
Method in brief: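 Endogenous transcription factor activity at a BMP response element was monitored in transfected HepG2 cells 24 h after dosing. Fluorescent RT-PCR products were resolved by capillary electrophoresis, and activity was fitted in both directions versus DMSO.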

[9] = molecular target: Retinoic acid receptor alpha (Homo sapiens) (UniProt P10276); test: ATG_DR5_RAR_CIS: Attagene CIS-FACTORIAL HepG2 Assay for human Retinoic Acid Receptor Alpha (RARE), DR5 submotif (AID 2282934); settings: HepG2 Attagene cis-factorial RARE DR5 reporter, mRNA; actives raise or lower the signal
Sequence of Retinoic acid receptor alpha (Homo sapiens) (P10276 whole entry, looked up): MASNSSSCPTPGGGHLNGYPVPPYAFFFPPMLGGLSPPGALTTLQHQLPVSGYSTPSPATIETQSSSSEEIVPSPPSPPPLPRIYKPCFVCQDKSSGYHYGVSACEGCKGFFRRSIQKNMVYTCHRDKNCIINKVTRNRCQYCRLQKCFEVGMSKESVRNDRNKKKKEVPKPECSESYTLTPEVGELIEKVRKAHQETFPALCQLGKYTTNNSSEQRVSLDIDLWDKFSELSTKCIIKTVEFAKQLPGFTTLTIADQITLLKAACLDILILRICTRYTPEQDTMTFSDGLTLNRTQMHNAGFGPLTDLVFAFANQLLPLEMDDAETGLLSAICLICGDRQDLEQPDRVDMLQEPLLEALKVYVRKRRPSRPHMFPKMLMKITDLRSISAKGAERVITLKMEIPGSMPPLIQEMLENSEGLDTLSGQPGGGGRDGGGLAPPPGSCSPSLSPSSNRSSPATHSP
Method in brief: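 Transient MRTU transfection of HepG2; 24 h compound treatment; TriZol RNA, oligo(dT) RT, PCR, FAM labelling, capillary electrophoresis. Bidirectional fit vs DMSO. Endogenous TF activity at DR5 RARE.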

[10] = molecular target: Transcription factor E2F1 (Homo sapiens) (UniProt Q01094); test: ATG_E2F_CIS: Attagene CIS-FACTORIAL HepG2 Assay for human E2F Transcription Factor 1 (AID 2282935); settings: HepG2 Attagene cis-reporter, E2F reporter RNA transcripts; actives raise or lower the signal
Sequence of Transcription factor E2F1 (Homo sapiens) (Q01094 whole entry, looked up): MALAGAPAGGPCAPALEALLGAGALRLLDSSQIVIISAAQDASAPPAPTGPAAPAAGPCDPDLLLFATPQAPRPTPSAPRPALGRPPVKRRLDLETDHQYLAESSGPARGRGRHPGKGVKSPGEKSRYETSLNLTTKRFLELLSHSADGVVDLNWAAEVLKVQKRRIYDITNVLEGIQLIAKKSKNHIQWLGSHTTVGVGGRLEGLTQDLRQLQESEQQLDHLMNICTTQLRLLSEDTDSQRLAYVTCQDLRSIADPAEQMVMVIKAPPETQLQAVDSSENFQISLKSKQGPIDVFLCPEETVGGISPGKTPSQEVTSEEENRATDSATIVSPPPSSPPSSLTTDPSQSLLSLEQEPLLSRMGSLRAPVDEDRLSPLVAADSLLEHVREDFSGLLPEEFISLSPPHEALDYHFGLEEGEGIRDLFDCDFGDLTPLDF
Method in brief: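 Fluorescent RT-PCR products, digested with HpaI for 2 h at 37 C, are separated by capillary electrophoresis. Source RNA comes from transfected HepG2 cultures treated for 24 h.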

[11] = ATG_E_Box_CIS: Attagene CIS-FACTORIAL HepG2 Assay for human Enhancer Box (E-box) (AID 2282936); settings: HepG2 E-box cis-reporter transcription, actives raise or lower the signal
Method in brief: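 Fluorescent reporter fragments separated by capillary electrophoresis gave the signal; mRNA came from HepG2 cells transfected with cis-element reporters and treated 24 h. Curves fitted bidirectionally relative to DMSO controls.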

[12] = ATG_M_61_CIS: Attagene CIS-FACTORIAL HepG2 Assay for M61 Transcription Factor (Internal Marker) (AID 2282937); settings: HepG2 Attagene CIS-FACTORIAL M61 internal marker reporter; actives raise or lower the signal
Method in brief: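 HepG2 cells transiently transfected with cis-element-driven multiple reporter transcription units, dosed for 24 h. Reporter mRNA measured by RT-PCR, 6-FAM primer-extension labelling, HpaI digestion and capillary electrophoresis; bidirectional fit versus DMSO baseline.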

[13] = ATG_EGR_CIS: Attagene CIS-FACTORIAL HepG2 Assay for human Early Growth Response 1 (EGR1) (AID 2282938); settings: HepG2 Attagene CIS-FACTORIAL EGR reporter mRNA; actives raise or lower the signal
Method in brief: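 HepG2 cells transiently transfected with cis-promoter-driven multiplexed reporter transcription units; reporter mRNA measured 24 h after compound dosing by RT-PCR, 6-FAM primer extension, HpaI digestion and capillary electrophoresis. Bidirectional fit versus DMSO baseline.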

[14] = ATG_M_19_CIS: Attagene CIS-FACTORIAL HepG2 Assay for M19 Transcription Factor (Internal Marker) (AID 2282939); settings: HepG2 Attagene CIS-FACTORIAL M19 internal marker reporter; actives raise or lower the signal
Method in brief: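 Background-control endpoint from a multiplexed HepG2 reporter panel. Cells carrying cis-regulated reporter constructs are treated 24 h, then reporter transcripts are amplified, fluorescently labelled and sized by capillary electrophoresis. DMSO defines baseline.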

[15] = ATG_Ets_CIS: Attagene CIS-FACTORIAL HepG2 Assay for human Erythroblast Transformation Specific (ETS) (AID 2282941); settings: HepG2 ETS cis-reporter transcription, actives raise or lower the signal
Method in brief: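 Bidirectional fit versus DMSO of reporter mRNA signal, detected by RT-PCR and capillary electrophoresis in HepG2 cells transiently transfected with cis-element reporters and dosed 24 h.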

[16] = molecular target: Hepatocyte nuclear factor 3-beta (Homo sapiens) (UniProt Q9Y261); test: ATG_FoxA2_CIS: Attagene CIS-FACTORIAL HepG2 Assay for human Forkhead box A2 (FOXA2) (AID 2282942); settings: HepG2 cis-reporter transcription factor activity, 24 h; actives raise or lower the signal
Sequence of Hepatocyte nuclear factor 3-beta (Homo sapiens) (Q9Y261 whole entry, looked up): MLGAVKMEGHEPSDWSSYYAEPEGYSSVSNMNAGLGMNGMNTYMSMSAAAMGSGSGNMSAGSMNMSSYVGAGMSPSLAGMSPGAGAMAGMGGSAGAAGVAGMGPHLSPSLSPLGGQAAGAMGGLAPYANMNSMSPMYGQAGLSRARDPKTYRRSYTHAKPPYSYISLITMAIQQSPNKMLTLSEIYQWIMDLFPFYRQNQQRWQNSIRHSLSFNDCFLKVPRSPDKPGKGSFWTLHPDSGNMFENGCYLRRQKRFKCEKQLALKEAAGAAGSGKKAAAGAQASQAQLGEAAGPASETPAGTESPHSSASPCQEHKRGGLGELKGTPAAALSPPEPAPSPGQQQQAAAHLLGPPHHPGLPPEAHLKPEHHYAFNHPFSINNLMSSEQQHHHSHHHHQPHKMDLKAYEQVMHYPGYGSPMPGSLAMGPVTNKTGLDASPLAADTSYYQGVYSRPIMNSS
Method in brief: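 HepG2 cells transiently transfected with multiple cis-regulated reporter transcription units, dosed for 24 h. Reporter mRNA measured by RT-PCR, 6-FAM labelling, HpaI digestion and capillary electrophoresis; bidirectional fitting against DMSO baseline.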

[17] = ATG_FoxO_CIS: Attagene CIS-FACTORIAL HepG2 Assay for human Forkhead box O (FoxO) (AID 2282943); settings: HepG2 Attagene cis-reporter, FoxO element, mRNA; actives raise or lower the signal
Method in brief: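 HepG2, transient MRTU transfection (cis element, endogenous TFs). Dose 24 h. TriZol RNA → oligo(dT) RT → PCR → 6-FAM primer extension → HpaI cut → CE. Gain/loss vs DMSO.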

[18] = ATG_GATA_CIS: Attagene CIS-FACTORIAL HepG2 Assay for human GATA Binding Protein (AID 2282944); settings: HepG2 GATA cis-element reporter, Attagene multiplex mRNA; actives raise or lower the signal
Method in brief: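 Endogenous transcription factor activity was captured through cis-promoter-driven reporters in transfected HepG2 cells. After 24 h exposure, reporter transcripts were quantified by RT-PCR with fluorescent capillary electrophoresis, and responses fitted both directions against DMSO.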

[19] = ATG_GLI_CIS: Attagene CIS-FACTORIAL HepG2 Assay for human Zinc Finger Protein GLI1 (AID 2282945); settings: HepG2, Attagene cis-factorial reporter mRNA, GLI element; actives raise or lower the signal
Method in brief: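 Bidirectional curve fits relative to DMSO, using reporter mRNA levels from RT-PCR plus capillary electrophoresis. Cells were HepG2 transiently carrying cis-regulated reporter constructs, harvested 24 h after dosing.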

[20] = ATG_ERE_CIS: Attagene CIS-FACTORIAL HepG2 Assay for Estrogen Response Element (ERE) (AID 2282940); settings: HepG2 ERE cis-reporter, Attagene RNA transcript; actives raise or lower the signal
Method in brief: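 Cells used were human hepatoma HepG2, transfected with multiple reporter transcription units under cis-regulatory promoters. Reporter mRNA, read 24 h post-dosing via fluorescent RT-PCR products on capillary electrophoresis, was fitted bidirectionally relative to DMSO.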

Measured: AC50

CCCCC[Si](OCC)(OCC)OCC
inactive: [1] | [2] | [3] | [4] | [5] | [6] | [7] | [8] | [9] | [10] | [11] | [12] | [13] | [14] | [15] | [16] | [17] | [18] | [19]

CCCCN
inactive: [1] | [2] | [3] | [4] | [5] | [6] | [7] | [8] | [10] | [11] | [12] | [13] | [14] | [20] | [15] | [16] | [17] | [18] | [19]

O=C1CCCCCCCCCCOCCCCO1
active: [4] 74.1 µM | [8] 100 µM
inactive: [1] | [2] | [3] | [5] | [6] | [7] | [9] | [10] | [11] | [12] | [13] | [14] | [15] | [16] | [17] | [18] | [19]

CCOC(=O)c1ccccc1OC
inactive: [1] | [2] | [3] | [4] | [5] | [6] | [7] | [8] | [9] | [10] | [11] | [12] | [13] | [14] | [15] | [16] | [17] | [18] | [19]

C=CC[N+](C)(C)CC=C
inactive: [1] | [2] | [3] | [4] | [5] | [6] | [7] | [8] | [9] | [10] | [11] | [12] | [13] | [15] | [16] | [17] | [18] | [19]

OCC(CO)(CO)COCC(CO)(CO)CO
inactive: [1] | [2] | [3] | [4] | [5] | [6] | [7] | [8] | [10] | [11] | [12] | [13] | [14] | [20] | [15] | [16] | [17] | [18] | [19]

C[C@H]1C[C@@H]2[C@H]([C@@H](O)C[C@@]3(C)[C@H]2CC[C@]3(O)C(=O)CO)[C@@]2(C)C=CC(=O)C=C12
inactive: [1] | [2] | [3] | [4] | [5] | [6] | [7] | [8] | [9] | [10] | [12] | [13] | [14] | [15] | [16] | [17] | [18] | [19]
